Screening data as filed in PubChem BioAssay.
D1 agonist – agonists of human D1 dopamine receptor | P21728 | activation, % at 2 µM | HEK293 T-REx D1 cells, calcium flux, agonist mode | AID 504660 | 360,000 tested, 1% active
Target sequence (P21728 whole entry, looked up): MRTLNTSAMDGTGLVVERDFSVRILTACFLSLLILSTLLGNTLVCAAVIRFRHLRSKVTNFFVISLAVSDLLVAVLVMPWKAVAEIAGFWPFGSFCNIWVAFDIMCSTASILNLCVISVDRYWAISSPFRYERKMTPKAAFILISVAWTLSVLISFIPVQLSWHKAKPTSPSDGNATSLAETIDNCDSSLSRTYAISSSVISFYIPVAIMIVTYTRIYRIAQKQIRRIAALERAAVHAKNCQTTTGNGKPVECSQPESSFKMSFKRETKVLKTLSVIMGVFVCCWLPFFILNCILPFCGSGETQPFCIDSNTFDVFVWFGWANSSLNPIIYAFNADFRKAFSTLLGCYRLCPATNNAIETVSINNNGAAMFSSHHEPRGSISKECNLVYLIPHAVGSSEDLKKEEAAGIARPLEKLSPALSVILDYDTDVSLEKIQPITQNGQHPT
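Inducible HEK293 T-REx D1 cells, force-coupled to calcium signalling, were plated at 4000 cells/well with tetracycline and held overnight at 30 C. After no-wash calcium dye loading, compound-evoked calcium rise over 180 s flagged agonists.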
D1 PAM – potentiators of human D1 dopamine receptor; P21728; HEK293 TREx D1 cells, calcium flux, dopamine EC20 potentiation; potentiation, % at 10 µM; 360,000 tested, 0.036% active; in the data active = potentiation above about 30%
TRHR agonist – activates the human TRH receptor. 360,000 tested, 0.18% active. P34981. TRHR cells, calcium flux fluo-8, FDSS agonist mode. AID 493084. activation, % at 2 µM
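TRHR-expressing cells loaded with fluo-8 calcium dye; 23 nL library compound pin-transferred, kinetic FDSS fluorescence (Ex 480/Em 530) recorded about 180 s for agonist-induced calcium release, before a 10 nM TRH EC20 addition for potentiator mode.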
D1 antag – human D1 dopamine receptor antagonism; activity change, negative = inhibition, % at 10 µM; 360,000 tested, 3.2% active; AID 504652; HEK293 TREx D1 cells, calcium flux, dopamine EC80; hits give low values; in the data active = activity change below about -30%
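Kinetic fluorescence of a calcium dye serves as the read-out. D1-expressing Hek293 Trex cells, induced overnight at 30 C, are exposed to compound for 180 s before an EC80 dopamine addition, then read 180 s further.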
TRHR enhancer – TRH receptor (human) allosteric enhancement | P34981 | TRHR cells, fluo-8 calcium fluorescence, EC20 TRH enhancement | enhancement, % at 2 µM | 360,000 tested, 0.66% active; in the data active = enhancement above about 30%
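TRHR-expressing cells loaded with fluo-8 calcium dye were read kinetically (ex 480/em 530) during compound addition, then stimulated with an EC20 of TRH (10 nM final). Enhancement of the Gq-mediated intracellular calcium response was scored.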
Large screens that a line does not name were inactive; ! = repeats disagree. A selection: hits, their analogues and other compounds. The true share with any hit is near 4.7%. Cut-off read from the data, not from the text of the source, unless noted: active = activation above about 30%; inactive = the rest.

O=C(NCc1ccco1)C1CCCCN1S(=O)(=O)c1ccc(F)cc1 (stereo not drawn)	D1 antag -39
CC1=CC(C)(C)NC(=S)N1c1cc(C)cc(C)c1	D1 antag -51
Cc1ccsc1/C=N/NC(=O)c1ccc2ccccc2c1	D1 antag -48.9
CCCCc1ccc(C2C(C#N)=C(N)SC(N)=C2C#N)s1	D1 agonist 63, D1 antag -67
CCn1c(C(=O)Nc2c(C)cccc2C)cc2sc(Cl)cc21	D1 antag -42.2
Clc1ccc(OCc2nnc(SCc3nnc(-c4ccccc4)o3)o2)c(Cl)c1	D1 agonist 35
CCN(CC)S(=O)(=O)c1ccc2nc(NC(=O)c3cncc(Br)c3)sc2c1	D1 agonist 30.6
COc1ccccc1C(=O)N1CCC(C(=O)c2ccc(F)cc2)CC1	D1 antag -32
COc1ccc(C(=O)NC2CC2)cc1OC1CCN(Cc2ccccc2)CC1	none
Cc1ccc(/C=N/NC(=O)c2ccc(-n3cnnn3)cc2)cc1	none
CC(=O)c1c(C)oc2c(Br)cc(NS(=O)(=O)c3ccc(Br)cc3)cc12	D1 antag -47
N=C1/C(=C/c2cccn2Cc2ccc(F)cc2)C(=O)N=C2SC=CN12	none
CC(C)(C)c1ccccc1OCCOCCNCc1ccccc1	D1 agonist 36
CCOc1ccccc1NC(=O)CCc1c(C)nc2c3cccnc3nn2c1C	none
Cc1cc(C)n(CCNC(=O)c2cc(COc3c(F)cccc3F)on2)n1	none
Cc1ccc(NC(=S)N2CCCC(c3nc4ccc(C)cc4[nH]3)C2)c(C)c1 (stereo not drawn)	D1 antag -31
COc1ccc(C)cc1NS(=O)(=O)c1c(C)nc2sc(C)cn2c1=O	none
Cc1ccc(C(=O)C(C)OC(=O)CCN=C2NS(=O)(=O)c3ccccc32)cc1 (stereo not drawn)	D1 antag -39
COc1ccc(C[C@H]2CN3C(=NC[C@@H]3Cc3ccc(O)cc3)N2C[C@H](C)NC(=O)c2ccc(C)c(Br)c2)cc1	D1 antag -42
CCSc1cc(N2CCCC2)nc(-c2ccc(C)cc2)n1	none
Cc1cccc(CNC(=O)c2ccc3nc(Cc4ccccc4)oc3c2)c1	D1 agonist 31, D1 antag -31
Cc1ccc2nc(-c3cc(NC(=O)/C=C/c4ccccc4)ccc3Cl)oc2c1	none
CCOC(=O)N1CCN(CCC(=O)Nc2ccc(F)c(F)c2)CC1	none
CCCCN(C)CCCNC(=O)c1cc(=O)[nH]c2ccc(S(=O)(=O)N3CCCCC3)cc12	TRHR enhancer 53
O=C(NCc1cccnc1)c1nc(-c2ccc(C(F)(F)F)cc2)no1	D1 antag -40
O=C(OCc1ccc([N+](=O)[O-])cc1Cl)c1cnccn1	none
Cc1ccccc1OCCCCn1nnc2sc3c(c2c1=O)CCC(C)C3 (stereo not drawn)	none
O=C(CN1C(=O)COc2ccc(S(=O)(=O)N3CCCCCC3)cc21)NCCc1ccccc1	none
COc1cccc(-c2csc(N3CCN(C(=S)Nc4ccccc4Cl)CC3)n2)c1	none
Cc1ccc(SCCNS(=O)(=O)c2ccc3c(c2)OCCO3)cc1	D1 antag -33
NC(=O)NC(CC(=O)N1CCc2ccccc2C1)c1ccc(Cl)cc1 (stereo not drawn)	none
CCOC(=O)C1CCN(C(=O)CCNS(=O)(=O)c2ccc(C)cc2)CC1	none
CCN1C(=O)[C@H]2[C@@H](c3ccc(-c4ccc(F)cc4)c(OC)c3)N[C@@](CC(C)C)(C(=O)OC)[C@H]2C1=O	none
O=C(COc1ccc(Cl)cc1)OCC(=O)N1CCCCCC1	D1 antag -34.4
CCC1(c2ccc(Cl)cc2)NC(=O)N(Cc2ccc(C(=O)OC)cc2)C1=O (stereo not drawn)	D1 antag -31
CC(C)NC(=O)c1ccc(Cn2c(SCC(N)=O)nc3ccccc3c2=O)cc1	none
CCc1ccc(C2=NN(CCC(=O)NCCc3ccccc3)C(=O)CC2)cc1	none
CCOc1cc(CNCc2ccccc2)ccc1OCc1ccc(Cl)cc1	D1 agonist 34.5
COc1ccc(OC)c2sc(N3CCN(C(=O)c4ccc5c(c4)CCCC5)CC3)nc12	none (no result: D1 antag)
O=C(NCCOc1ccccc1Cl)C(=O)NCCOc1ccccc1Cl	none
CC(C(=O)Nc1nccs1)c1ccc([N+](=O)[O-])cc1 (stereo not drawn)	none
CC(=O)C1=C(c2ccc(Cl)c(Cl)c2)N(C(C)=O)n2c(C)nnc2S1	none (no result: D1 antag)
NS(=O)(=O)c1ccc(CCNCc2cc(Br)ccc2OCc2ccccc2)cc1	D1 agonist 34, D1 antag -34
O=C(COC(=O)c1n[nH]c2ccccc12)Nc1cccc(S(=O)(=O)N2CCOCC2)c1	D1 antag -31
COc1ccc(/C=N/NC(=O)CNC(=O)c2ccc3c(c2)OCCO3)c(C(=O)O)c1OC	TRHR enhancer 30
CCc1ccccc1NC(=O)CSc1nnc(C2CC2)n1CC1CCCO1 (stereo not drawn)	TRHR enhancer 31
COc1ccc(C(=O)Nc2ccccc2N2CCOCC2)cc1[N+](=O)[O-]	D1 antag -32.1
CCN(c1ccccc1)S(=O)(=O)c1ccc(C(=O)N(CCCN(C)C)c2nc3cc4c(cc3s2)OCO4)cc1	D1 agonist 42
Cc1nn2c(=O)cc(COC(=O)c3cccc(NC(=O)c4cccs4)c3)nc2s1	none
Cc1ccc(NC(=O)COc2ccccc2C#N)cc1S(=O)(=O)N1CCCCCC1	none
Cc1ccc(C)c(NC(=O)CSc2nnc(-c3ccco3)o2)c1	TRHR enhancer 32.2
CC(C(=O)N(C)C1CCS(=O)(=O)C1)N1C(=O)/C(=C/c2ccc(F)cc2)SC1=S (stereo not drawn)	D1 antag -41.6
CCOc1ccc(NC(=O)N(Cc2c[nH]c3ccccc23)C2CCCCC2)cc1	none
N=c1c(C(=O)NCC2CCCO2)cc2c(=O)n3ccccc3nc2n1Cc1ccccc1Cl (stereo not drawn)	D1 antag -39
COc1cccc(-n2ccnc2SCC(=O)Nc2nc3ccc(C)cc3s2)c1	none
COc1cc(OC)cc(C(=O)NC(C)c2ccc(Br)cc2)c1 (stereo not drawn)	D1 agonist 41.3
Cc1ccc(C(=O)NC(=S)NNC(=O)c2cccc([N+](=O)[O-])c2)cc1	D1 agonist 50.1
Cc1ccc(NC(=O)C2OCCc3ccccc32)cc1 (stereo not drawn)	none
O=C1c2cccc3cccc(c23)C(=O)N1Cc1cccnc1	none
Cc1cc(C)c(C(=O)OCC(=O)Nc2cccc(S(=O)(=O)N3CCCCC3)c2)c(C)c1	D1 agonist 36.9
Cc1cc(C)cc(NC(=O)CCCN2C(=O)COc3ccc(C)cc32)c1	none
Cc1ccc(S(=O)c2ccc(NC(=O)C3CC3)cc2C#N)cc1 (stereo not drawn)	D1 antag -31.4
CC1CCCCC1NC(=O)c1nn(C)c(=O)c2ccccc12 (stereo not drawn)	D1 antag -32
